# Experimental data taken from PubChem BioAssay (Tox21).
# Several values for one entry are separate records, joined by “and”; a condition that tells them apart may be missing. Identical values can stand only once. Inconclusive results are not listed. Entries that show only a call come without a potency. Some compounds were tested as several samples or in several runs, with calls that do not always agree. Activity calls are given as the source filed them. Calls follow the shape of the dose curve; as a rule, active = well fitted cell-killing curve with a large enough effect in the repeat runs; inconclusive = weak or mixed curves, or effect the other way; inactive = no such curve, though single readings can be large or run the other way.
# Assay: qHTS assay to identify small molecule antagonists of the glucocorticoid receptor (GR) signaling pathway - cell viability counter screen (AID 720693); also: nearly all actives have a fitted effect of over 55% in size
# Details: GR-bla HeLa viability, CellTiter-Glo luminescence, 18 h, with 5 nM dexamethasone present; series mostly up to 58.5 µM
row,SMILES,Potency
1,CS(=O)(=O)c1ccc(Cl)cc1,inactive
2,Nc1nc(N)c2nc(-c3ccccc3)c(N)nc2n1,inactive
3,C=C(C)CC(C)(C)C,inactive
4,Cc1ncc(CO)c(CO)c1O,inactive
5,O=C1OC(=O)c2c(Cl)c(Cl)c(Cl)c(Cl)c21,inactive
6,NC(=O)c1ncn([C@@H]2O[C@H](CO)[C@@H](O)[C@H]2O)n1,inactive
7,CN1CCCC1=O,inactive
8,Cc1ccccc1Cl,inactive
9,NCCNCCNCCN,inactive
10,Cc1cc(C)cc(O)c1,inactive
11,CCCCCCCCO,inactive
12,Cc1ccc(C(C)C)cc1,inactive
13,Cc1cc(CC(=O)O)n(C)c1C(=O)c1ccc(Cl)cc1,inactive
14,NC(N)=S,inactive
15,Nc1cccc(N)n1,inactive
16,Cc1ccccc1C=O,inactive
17,Cc1ccncc1,inactive
18,NC(=O)NC(N)=O,inactive
19,CO[Si](CCCNCCN)(OC)OC,inactive

row,SMILES,Potency
1,CC(=O)OCCC(C)C,inactive
2,CN=C(NC#N)NCCSCc1nc[nH]c1C,inactive
3,OCC(O)CS (centres undefined),inactive
4,O=C1C(N(CO)C(=O)NCO)N(CO)C(=O)N1CO (centres undefined),inactive
5,COC(=O)/C=C\C(=O)OC,inactive
6,C[n+]1ccn(CCO)c1,inactive
7,COc1c2ccoc2cc2oc(=O)ccc12,inactive
8,CC(=O)C(C)C,inactive
9,c1cnc2c(c1)ccc1cccnc12,inactive
10,CCCOCC(C)O (centres undefined),inactive
11,CC1(C)C(=O)N(Cl)C(=O)N1Cl,inactive
12,CCCN(CCC)C(=O)SCC,inactive
13,O=[N+]([O-])c1cc(C(F)(F)F)ccc1Cl,inactive
14,CC(C=O)Cc1ccc(C(C)(C)C)cc1 (centres undefined),inactive
15,CC(C)(CO)CO,inactive
16,N#CCC(=O)O,inactive
17,COc1c(Cl)ccc(Cl)c1C(=O)O,inactive
18,O=[N+]([O-])c1ccccc1C(F)(F)F,inactive
19,OCCOCCOCCOCCOCCO,inactive

# Assay: qHTS assay for identifying genotoxic compounds that show differential cytotoxicity against isogenic chicken DT40 cell lines with known DNA damage response pathways - wild type cell line (AID 743012); also: nearly all actives have a fitted effect of over 60% in size; also: potency is read from the fitted curve at half-maximal effect
# Details: DT40 wild type chicken cells viability, CellTiter-Glo, 40 h; series mostly up to 68.4 µM
# Summary of the method: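 Wild-type DT40 cells (300/well) exposed to compounds for 40 hours at 37 C/5% CO2. Viability read by CellTiter-Glo luminescence after 30 min at room temperature.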
row,SMILES,Potency
1,CS(=O)(=O)c1ccc(Cl)cc1,inactive
2,Nc1nc(N)c2nc(-c3ccccc3)c(N)nc2n1,11.9 µM (active) and 12.3 µM (active) and 4.86 µM (active)
3,C=C(C)CC(C)(C)C,inactive
4,Cc1ncc(CO)c(CO)c1O,inactive
5,O=C1OC(=O)c2c(Cl)c(Cl)c(Cl)c(Cl)c21,inactive
6,NC(=O)c1ncn([C@@H]2O[C@H](CO)[C@@H](O)[C@H]2O)n1,668 nM (active) and 5.12 µM (active)
7,CN1CCCC1=O,inactive
8,Cc1ccccc1Cl,inactive
9,NCCNCCNCCN,inactive
10,Cc1cc(C)cc(O)c1,inactive
11,CCCCCCCCO,inactive
12,Cc1ccc(C(C)C)cc1,inactive
13,Cc1cc(CC(=O)O)n(C)c1C(=O)c1ccc(Cl)cc1,inactive
14,NC(N)=S,inactive
15,Nc1cccc(N)n1,inactive
16,Cc1ccccc1C=O,inactive
17,Cc1ccncc1,inactive
18,NC(=O)NC(N)=O,inactive
19,CO[Si](CCCNCCN)(OC)OC,inactive

row,SMILES,Potency
1,CC(=O)OCCC(C)C,inactive
2,CN=C(NC#N)NCCSCc1nc[nH]c1C,inactive
3,OCC(O)CS (centres undefined),inactive
4,O=C1C(N(CO)C(=O)NCO)N(CO)C(=O)N1CO (centres undefined),inactive
5,COC(=O)/C=C\C(=O)OC,inactive
6,C[n+]1ccn(CCO)c1,inactive
7,COc1c2ccoc2cc2oc(=O)ccc12,inactive
8,CC(=O)C(C)C,inactive
9,c1cnc2c(c1)ccc1cccnc12,3.09 µM (active) and 1.54 µM (active) and 3.86 µM (active)
10,CCCOCC(C)O (centres undefined),inactive
11,CC1(C)C(=O)N(Cl)C(=O)N1Cl,inactive
12,CCCN(CCC)C(=O)SCC,inactive
13,O=[N+]([O-])c1cc(C(F)(F)F)ccc1Cl,inactive
14,CC(C=O)Cc1ccc(C(C)(C)C)cc1 (centres undefined),inactive
15,CC(C)(CO)CO,inactive
16,N#CCC(=O)O,inactive
17,COc1c(Cl)ccc(Cl)c1C(=O)O,inactive
18,O=[N+]([O-])c1ccccc1C(F)(F)F,inactive
19,OCCOCCOCCOCCOCCO,inactive

# Assay: qHTS assay for identifying genotoxic compounds that show differential cytotoxicity against isogenic chicken DT40 cell lines with known DNA damage response pathways - Rev3 mutant cell line (AID 743014); also: nearly all actives have a fitted effect of over 55% in size; also: potency is read from the fitted curve at half-maximal effect
# Details: chicken DT40 Rev3-/- viability, CellTiter-Glo, 40 h; series mostly up to 68.4 µM
row,SMILES,Potency
1,CS(=O)(=O)c1ccc(Cl)cc1,inactive
2,Nc1nc(N)c2nc(-c3ccccc3)c(N)nc2n1,9.44 µM (active) and 3.9 µM (active) and 6.11 µM (active)
3,C=C(C)CC(C)(C)C,inactive
4,Cc1ncc(CO)c(CO)c1O,inactive
5,O=C1OC(=O)c2c(Cl)c(Cl)c(Cl)c(Cl)c21,inactive
6,NC(=O)c1ncn([C@@H]2O[C@H](CO)[C@@H](O)[C@H]2O)n1,750 nM (active) and 1.62 µM (active)
7,CN1CCCC1=O,inactive
8,Cc1ccccc1Cl,inactive
9,NCCNCCNCCN,inactive
10,Cc1cc(C)cc(O)c1,inactive
11,CCCCCCCCO,inactive
12,Cc1ccc(C(C)C)cc1,inactive
13,Cc1cc(CC(=O)O)n(C)c1C(=O)c1ccc(Cl)cc1,inactive
14,NC(N)=S,inactive
15,Nc1cccc(N)n1,inactive
16,Cc1ccccc1C=O,inactive
17,Cc1ccncc1,inactive
18,NC(=O)NC(N)=O,inactive
19,CO[Si](CCCNCCN)(OC)OC,inactive

row,SMILES,Potency
1,CC(=O)OCCC(C)C,inactive
2,CN=C(NC#N)NCCSCc1nc[nH]c1C,inactive and 54 µM (active)
3,OCC(O)CS (centres undefined),inactive
4,O=C1C(N(CO)C(=O)NCO)N(CO)C(=O)N1CO (centres undefined),inactive
5,COC(=O)/C=C\C(=O)OC,inactive
6,C[n+]1ccn(CCO)c1,inactive
7,COc1c2ccoc2cc2oc(=O)ccc12,inactive
8,CC(=O)C(C)C,inactive
9,c1cnc2c(c1)ccc1cccnc12,1.38 µM (active) and 1.22 µM (active) and 2.43 µM (active)
10,CCCOCC(C)O (centres undefined),inactive
11,CC1(C)C(=O)N(Cl)C(=O)N1Cl,inactive
12,CCCN(CCC)C(=O)SCC,inactive
13,O=[N+]([O-])c1cc(C(F)(F)F)ccc1Cl,inactive
14,CC(C=O)Cc1ccc(C(C)(C)C)cc1 (centres undefined),inactive
15,CC(C)(CO)CO,inactive
16,N#CCC(=O)O,inactive
17,COc1c(Cl)ccc(Cl)c1C(=O)O,inactive
18,O=[N+]([O-])c1ccccc1C(F)(F)F,inactive
19,OCCOCCOCCOCCOCCO,inactive and 24.3 µM (active)
